# Test results published in PubChem BioAssay.
# “And” between values parts separate entries of the source, which are not always exact repeats. Equal entries are not always repeated. The source made the active and inactive calls.
# What was measured:
# Albumin (Bos taurus) = Albumin (Bos taurus) (UniProt P02769); assay: compounds binding labelled BSA control protein – biochemical, small-molecule microarray, Alexa647 label, 635/667 nm fluorescence, artefact control for SMM control protein annotation, profiling panel (AID 1118); settings: BSA-A647 binding, fluorescence 635 nm, higher = more signal;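 note: score merges 667 nm emission intensity and signal-to-noise per printed compound spot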
# Chain of Albumin (Bos taurus) (P02769 whole entry, looked up): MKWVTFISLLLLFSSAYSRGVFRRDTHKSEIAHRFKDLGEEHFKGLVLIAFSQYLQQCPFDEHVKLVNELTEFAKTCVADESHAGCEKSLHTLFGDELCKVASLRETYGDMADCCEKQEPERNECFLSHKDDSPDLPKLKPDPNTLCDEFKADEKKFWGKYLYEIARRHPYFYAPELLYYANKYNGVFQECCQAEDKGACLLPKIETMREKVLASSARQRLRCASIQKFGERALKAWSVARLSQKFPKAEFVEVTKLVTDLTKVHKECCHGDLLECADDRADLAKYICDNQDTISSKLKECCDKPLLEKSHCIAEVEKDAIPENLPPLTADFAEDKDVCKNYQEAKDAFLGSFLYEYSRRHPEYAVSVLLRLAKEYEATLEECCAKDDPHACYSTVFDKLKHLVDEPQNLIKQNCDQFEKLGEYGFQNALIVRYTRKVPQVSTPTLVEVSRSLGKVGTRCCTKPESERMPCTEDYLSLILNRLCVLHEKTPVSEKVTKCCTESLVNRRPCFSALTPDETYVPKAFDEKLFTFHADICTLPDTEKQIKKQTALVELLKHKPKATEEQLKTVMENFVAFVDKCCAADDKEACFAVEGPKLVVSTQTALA
# [1] = probe aXIP binding to arrayed compounds – biochemical, NeuroSMM set, 635/667 nm fluorescence, primary screen (AID 1119); settings: small-molecule microarray, higher = more signal, called active from +8 up or from −8 down;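 note: probe is the protein aXip251-270 applied at 1 µg/mL to compound-printed slides; binding of probe to printed compounds measured as 667 nm fluorescence plus signal to noise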
# [2] = probe aNOTCH3 binding on compound microarray – biochemical, small-molecule microarray, 635/667 nm fluorescence, primary screen (AID 1120); settings: higher = more signal;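 note: probe is a biotin-tagged antibody raised against NOTCH3 rather than NOTCH3 protein; score merges spot fluorescence near 667 nm with spot signal to noise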
# [3] = probe aNOTCH2 binding on compound microarray – biochemical, small-molecule microarray, 635/667 nm fluorescence, primary screen (AID 1121); settings: higher = more signal;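 note: score merges feature fluorescence read at 667 nm with its signal to noise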
# [4] = target: Carbonic anhydrase 2 (Homo sapiens) (UniProt P00918); assay: compounds binding carbonic anhydrase 2 – biochemical, small-molecule microarray, Alexa647-labelled CAII, profiling panel (AID 1122); settings: CAII-A647 binding fluorescence, higher = more signal
# [5] = COS7 lysate on small-molecule microarray, probe aHis, 635 nm (AID 1123); settings: COS7 cell lysate, fluorescence, higher = more signal;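 note: z-score combines 667nm fluorescence intensity with signal-to-noise per printed compound spot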
# [6] = probe aLAP1 signal on lysate-treated microarray – cell lysate, small-molecule microarray, COS7 lysate, primary screen (AID 1124); settings: probe aLAP1, fluorescence, higher = more signal;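 note: lysate comes from COS7 cells expressing LAP1 and is applied at 0.3 µg/mL; score merges spot fluorescence near 667 nm with signal-to-noise over triplicate slides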
# Sam68 (KHDRBS1) = assay: compounds binding KHDRBS1 protein – biochemical, small-molecule microarray, 635 nm fluorescence, primary screen (AID 1125); settings: higher = more signal;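 note: score merges 667 nm channel intensity with signal to noise over triplicate slides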
# [7] = tested on: Chordin-like protein 2 (CHRDL2); assay: compounds binding chordin-like 2 – biochemical, small-molecule microarray, 635 nm fluorescence, primary screen (AID 1126); settings: fluorescence 635 nm, higher = more signal;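 note: printed compound slides probed with Chrdl2 protein at 4 µg/mL for 1 h at 4 C; score merges 667 nm emission intensity with signal to noise over three replicate slides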
# [8] = target: Concanavalin-A (Canavalia ensiformis) (UniProt P02866); assay: compounds binding concanavalin A lectin – biochemical, small-molecule microarray, Alexa647 label, 635 nm, artefact control for SMM control protein annotation, primary screen (AID 1127); settings: ConA-A647 binding fluorescence, higher = more signal;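 note: z combines 667 nm emission intensity with signal-to-noise across three replicate slides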
# Chain of Concanavalin-A (Canavalia ensiformis) (P02866 whole entry, looked up): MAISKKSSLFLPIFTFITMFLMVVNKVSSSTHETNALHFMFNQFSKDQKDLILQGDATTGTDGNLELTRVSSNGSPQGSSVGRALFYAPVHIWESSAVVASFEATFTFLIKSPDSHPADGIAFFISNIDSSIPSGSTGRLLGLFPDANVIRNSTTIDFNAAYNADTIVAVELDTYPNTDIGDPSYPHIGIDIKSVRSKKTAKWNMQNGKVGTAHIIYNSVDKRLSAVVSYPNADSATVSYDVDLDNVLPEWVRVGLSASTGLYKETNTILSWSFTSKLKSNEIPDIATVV
# [9] = compounds binding Alexa647 anti-His antibody – biochemical, small-molecule microarray, 635 nm fluorescence, artefact control for SMM control protein annotation, primary screen (AID 1128); settings: higher = more signal;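 note: score merges feature fluorescence with signal-to-noise for each printed compound spot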
# [10] = tested on: Human papillomavirus type 1a E7 protein (residues 1-88); assay: HPV1a E7 small-molecule binders, primary screen, biochemical, small-molecule microarray, residues 1-88, 635 nm (AID 1129); settings: small-molecule microarray binding, fluorescence 635 nm; higher = more signal
# [11] = target: Focal adhesion kinase 1 (Homo sapiens) (UniProt Q05397); assay: PTK2 protein binding on printed compound slides – biochemical, small-molecule microarray, 635/667 nm fluorescence, BSA, DTT, primary screen (AID 1130); settings: 635 nm fluorescence, higher = more signal;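 note: composite of spot emission at 667 nm and signal to noise over triplicate slides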
# Chain of Focal adhesion kinase 1 (Homo sapiens) (Q05397 whole entry, looked up): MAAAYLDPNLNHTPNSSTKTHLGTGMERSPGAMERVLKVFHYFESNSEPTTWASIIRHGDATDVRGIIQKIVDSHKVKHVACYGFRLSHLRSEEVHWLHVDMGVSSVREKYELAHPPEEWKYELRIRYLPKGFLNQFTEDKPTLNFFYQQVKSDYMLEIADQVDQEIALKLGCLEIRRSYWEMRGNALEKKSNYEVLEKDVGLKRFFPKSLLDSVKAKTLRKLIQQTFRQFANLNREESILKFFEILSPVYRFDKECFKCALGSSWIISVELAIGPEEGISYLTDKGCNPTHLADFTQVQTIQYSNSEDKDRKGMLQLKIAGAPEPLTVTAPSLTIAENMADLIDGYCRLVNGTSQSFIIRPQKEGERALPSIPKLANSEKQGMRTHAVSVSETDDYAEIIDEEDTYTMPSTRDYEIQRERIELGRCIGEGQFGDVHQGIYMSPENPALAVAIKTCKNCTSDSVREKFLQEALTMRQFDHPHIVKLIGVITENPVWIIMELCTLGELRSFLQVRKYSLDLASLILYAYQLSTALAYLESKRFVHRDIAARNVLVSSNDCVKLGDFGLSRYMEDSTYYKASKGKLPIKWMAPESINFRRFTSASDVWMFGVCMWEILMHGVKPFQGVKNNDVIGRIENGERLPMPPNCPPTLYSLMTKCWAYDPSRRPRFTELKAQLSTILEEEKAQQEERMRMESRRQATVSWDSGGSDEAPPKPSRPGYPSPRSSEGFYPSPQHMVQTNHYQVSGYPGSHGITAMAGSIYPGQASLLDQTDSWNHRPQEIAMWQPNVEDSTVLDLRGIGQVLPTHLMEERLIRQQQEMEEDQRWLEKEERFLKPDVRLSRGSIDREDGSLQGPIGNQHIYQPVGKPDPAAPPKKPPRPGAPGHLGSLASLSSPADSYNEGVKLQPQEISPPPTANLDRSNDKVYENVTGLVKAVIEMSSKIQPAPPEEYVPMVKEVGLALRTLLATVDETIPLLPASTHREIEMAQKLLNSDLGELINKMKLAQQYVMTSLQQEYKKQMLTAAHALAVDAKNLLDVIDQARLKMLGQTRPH
# [12] = tested on: Fibrinogen (Alexa647-labelled); assay: Alexa647-fibrinogen binding to printed small molecules – biochemical, small-molecule microarray, 635/667 nm fluorescence, artefact control for SMM control-protein annotation, profiling panel (AID 1131); settings: fibrinogen-A647 binding fluorescence, higher = more signal;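 note: z-score merges 667 nm fluorescence with per-spot signal-to-noise over triplicate slides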
# [13] = target: Follistatin (Homo sapiens) (UniProt P19883); assay: FST protein binding to printed compounds – biochemical, small-molecule microarray, 635/667 nm fluorescence, primary screen (AID 1132); settings: 635 nm fluorescence, higher = more signal
# Chain of Follistatin (Homo sapiens) (P19883 whole entry, looked up): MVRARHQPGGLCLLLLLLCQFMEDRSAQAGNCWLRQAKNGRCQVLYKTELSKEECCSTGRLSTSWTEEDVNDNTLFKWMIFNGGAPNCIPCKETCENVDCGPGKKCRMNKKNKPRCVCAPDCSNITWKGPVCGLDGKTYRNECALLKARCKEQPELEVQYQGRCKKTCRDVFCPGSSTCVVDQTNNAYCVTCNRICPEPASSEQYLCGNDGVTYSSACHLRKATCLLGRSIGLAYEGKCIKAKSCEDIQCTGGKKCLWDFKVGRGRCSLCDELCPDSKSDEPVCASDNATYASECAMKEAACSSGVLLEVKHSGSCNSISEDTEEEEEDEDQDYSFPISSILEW
# [14] = target: Fibroblast growth factor 2 (Homo sapiens) (UniProt P09038); assay: basic fibroblast growth factor binding to printed compounds – biochemical, small-molecule microarray, 635/667 nm fluorescence, primary screen (AID 1133); settings: FGF2, fluorescence 635/667, higher = more signal
# Chain of Fibroblast growth factor 2 (Homo sapiens) (P09038 whole entry, looked up): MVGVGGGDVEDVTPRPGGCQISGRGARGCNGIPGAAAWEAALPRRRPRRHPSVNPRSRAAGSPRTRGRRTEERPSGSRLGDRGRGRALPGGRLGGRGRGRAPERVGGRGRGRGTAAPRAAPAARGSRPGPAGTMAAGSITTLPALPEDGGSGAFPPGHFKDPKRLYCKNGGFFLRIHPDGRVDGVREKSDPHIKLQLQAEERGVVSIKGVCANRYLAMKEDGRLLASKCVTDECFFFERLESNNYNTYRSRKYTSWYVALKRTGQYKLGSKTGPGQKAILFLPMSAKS
# [15] = JC-1 mitochondrial potential readout, lung cancer cells – cell-based, A549, JC-1 fluorescence, basal, 24 h, 100 nL, profiling panel (AID 1138); settings: higher = more signal;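 note: A549 lung adenocarcinoma cells under basal conditions with no added stimulus; test concentration not given here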
# Lefty1 = Lefty1 protein binding to printed compounds – biochemical, small-molecule microarray, 635/667 nm fluorescence, primary screen (AID 1139); settings: fluorescence 635/667, higher = more signal
# [16] = tested on: wheat germ agglutinin (Triticum aestivum), Alexa647-labelled; assay: Alexa647-WGA lectin binding to printed small molecules – biochemical, small-molecule microarray, 635/667 nm fluorescence, artefact control for SMM control-protein annotation, profiling panel (AID 1140); settings: WGA-A647 binding, 635 nm fluorescence, higher = more signal;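 note: score merges 667 nm feature emission with signal to noise over triplicate slides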
# [17] = target: Luciferin 4-monooxygenase (Photinus pyralis) (UniProt P08659); assay: inhibition of purified Photinus pyralis luciferase – biochemical, luminescence, purified enzyme, 2006 set, primary screen (AID 1141); settings: purified firefly luciferase, SteadyGlo luminescence, 30 min; higher = more signal, called active from +8 up or from −8 down;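 note: cell-free assay with purified firefly luciferase at 100 ng per well in PBS; test concentration not given here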
# Chain of Luciferin 4-monooxygenase (Photinus pyralis) (P08659 whole entry, looked up): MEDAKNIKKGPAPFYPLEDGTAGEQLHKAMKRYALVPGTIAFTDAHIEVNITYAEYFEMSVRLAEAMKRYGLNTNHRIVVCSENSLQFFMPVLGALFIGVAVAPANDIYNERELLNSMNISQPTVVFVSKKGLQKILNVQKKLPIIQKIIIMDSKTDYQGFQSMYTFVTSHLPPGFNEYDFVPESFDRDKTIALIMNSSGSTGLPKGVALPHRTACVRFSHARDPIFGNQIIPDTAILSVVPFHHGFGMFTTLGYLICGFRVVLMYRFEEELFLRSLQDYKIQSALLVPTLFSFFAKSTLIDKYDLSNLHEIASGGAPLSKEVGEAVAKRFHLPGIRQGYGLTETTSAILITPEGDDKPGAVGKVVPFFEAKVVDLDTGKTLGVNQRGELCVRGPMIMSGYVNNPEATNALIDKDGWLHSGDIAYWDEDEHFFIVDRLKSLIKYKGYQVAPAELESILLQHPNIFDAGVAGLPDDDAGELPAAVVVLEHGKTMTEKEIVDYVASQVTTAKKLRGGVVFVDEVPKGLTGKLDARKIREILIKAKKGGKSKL
SMILES,composite z-score (Albumin (Bos taurus)),composite Z-score [1],composite z-score [2],composite z-score [3],composite z-score [4],composite z-score [5],composite z-score [6],composite z-score (Sam68 (KHDRBS1)),composite z-score [7],composite z-score [8],composite z-score [9],composite z-score [10],composite z-score [11],composite z-score [12],composite z-score [13],composite z-score [14],z-score [15],composite z-score (Lefty1),composite z-score [16],z-score [17]
CC(C)CON=C1C[C@@H](O)[C@@H](O)[C@@H]2[C@@H]3C(=O)N(c4cccc(Oc5ccccc5)c4)C(=O)[C@@H]3CC[C@H]12,0.529,-0.116 (inactive),-0.0077,-0.118,0.315,0.328,-0.216,0.594,0.22,0.882,0.348,0.347,-0.195,0.202,0.39,0.397,0.0506,0.349,0.196,0.527 (inactive)
CCN1C(=O)[C@H]2[C@H]3[C@H](O)[C@H](O)CC(=NOC)[C@@H]3CC[C@H]2C1=O,-0.311,-0.791 (inactive),0.0297,-0.0681,-0.317,-0.417,-0.375,-0.478,0.508,-0.0569,-0.121,-0.805,-0.384,0.245,0.0723,-0.0102,1.16,0.164,0.299,-0.554 (inactive)
C=CC[C@@H](O)c1ccc(O)c2ccccc12,-0.0028 and -0.264,1.21 (inactive) and -0.181 (inactive),0.347 and 0.0296,-0.0523 and -0.153,0.524 and 0.379,1.18 and 1.3,0.207 and -0.0872,1.04 and 1.08,1.38 and 1.23,0.89 and 0.565,1.02 and 1.68,0.647 and 1.11,-0.618 and 0.11,0.353 and 0.0525,1.38 and 1.39,1.48 and 1.7,0.388 and -0.59,1.4 and 1.06,0.175 and 0.379,-2.65 (inactive) and -2.18 (inactive)
CCN1C(=O)[C@H]2[C@H]3[C@H](O)[C@H](O)CC(=NOC[C@@H](O)COCc4ccco4)[C@@H]3CC[C@H]2C1=O,-0.423 and 0.677,-1.03 (inactive) and -0.471 (inactive),-0.161 and -0.0026,-0.17 and -0.234,-0.473 and 0.753,-0.945 and 0.351,-0.0847 and -0.0256,-0.368 and 0.0907,1.54 and 0.0802,-0.716 and 0.422,-0.48 and 2.77,-1.11 and -1.61,-0.406 and -0.591,-0.852 and -0.943,1.34 and -0.205,1.66 and -0.129,-0.254 and -1.57,1.44 and 0.31,-0.559 and -0.746,-0.0037 (inactive) and 0.33 (inactive)
C=CCN(Cc1ccccc1)C(=O)C1N(CCCCCCO)C(=O)C2C(C(=O)O)C3C=CC21O3 (stereo not given),-0.198 and 0.768,-0.461 (inactive) and -0.2 (inactive),-0.541 and -0.445,-0.14 and -0.154,0.812 and 0.904,-0.376 and -0.155,-0.694 and -0.332,-0.442 and -1.97,-3.18 and -2.25,-0.588 and -2.21,0.193 and -0.664,-0.363 and -0.297,0.0147 and -0.339,-0.923 and -1.99,-1.42 and -1.07,-1.88 and -2.94,-0.38 and 0.344,-1.84 and -1.78,-0.834 and -0.785,1.01 (inactive) and 1.33 (inactive)
CCOC(=O)[C@@H]1CC=C2CC1C(=O)N1CCC[C@@H]1[C@H]2O[Si](C)(C)C(C)(C)C (stereo not given in full),-0.657 and -0.964,0.047 (inactive) and -0.365 (inactive),-0.227 and -0.352,-0.147 and -0.202,-0.33 and -0.492,-0.273 and -0.211,-0.687 and -0.442,-1.04 and -1.8,-0.486 and -0.0717,-2.59 and -3.25,-1.02 and -0.542,-0.419 and -0.434,-0.758 and -0.489,-0.454 and -1.61,-0.76 and -0.645,-0.424 and -0.469,-0.827 and -0.338,-0.224 and -0.132,-0.992 and -0.976,0.0411 (inactive) and 0.838 (inactive)
C[N+](C)(C)CCCCCCNC(=O)[C@H]1C[C@H]2C(=O)N[C@@H](CCCC[N+](C)(C)C)C(=O)N2[C@H]1c1ccc(O)cc1,-1.56 and 0.119,-0.232 (inactive) and 0.577 (inactive),-0.0359 and -0.0947,-0.136 and -0.0651,0.142 and 0.718,0.186 and 0.951,-0.149 and -0.179,0.0061 and 0.117,0.823 and 0.178,-0.341 and -0.163,-0.389 and 0.368,-0.558 and -0.643,-0.391 and -0.0304,-0.112 and -0.705,1.13 and 1.16,1.52 and 0.18,-1.08 and -0.207,1.56 and 0.452,0.618 and -0.277,1.03 (inactive) and 0.485 (inactive)
C=CCN(C(=O)C1N(c2c(Cl)cccc2CO)C(=O)C2C(C(=O)O)C3C=CC21O3)c1ccc(OC)cc1 (stereo not given),0.14 and -0.586,-0.172 (inactive) and -0.621 (inactive),-0.786 and -0.515,-0.46 and -0.162,0.376 and -0.184,0.016 and -0.849,0.137 and -0.803,-0.608 and -1.33,-0.702 and -2.38,-0.494 and -1.23,0.0132 and -1.11,-0.52 and -1.47,-0.542 and -1.13,-0.79 and -1.58,-1.08 and -1.26,-1.37 and -1.76,-1.09 and 1.22,-2.14 and -2.24,0.174 and -1.28,1.4 (inactive) and -1.32 (inactive)
COC(=O)[C@@]1(Cc2ccccc2)[C@H]2c3cc(C(=O)N(C)C)n(Cc4ccc(C)c(F)c4F)c3C[C@H]2CN1C(=O)c1ccccc1,0.821 and 0.859,0.392 (inactive) and -0.26 (inactive),0.141 and 1.27,0.106 and -0.0977,0.72 and 0.653,2.51 and 2.94,0.289 and 0.612,0.998 and 1.34,-1.32 and -0.528,0.201 and 1.18,1.95 and 1.06,1.24 and 1.25,0.73 and 1.04,0.966 and 1.01,0.096 and 1.26,-0.824 and -0.149,-1.17 and -1.14,-0.587 and 0.642,0.899 and 1.03,-1.27 (inactive) and 0.773 (inactive)
